The campaign covered roughly 94,000 compounds. About 2,100 (2.2%) were called active. What follows is part of a selection rich in actives, with near analogues and random picks from the rest. A number with no mark means an inactive call. No stated cut-off is given here; in the data, active means activity change below about -80%; inconclusive means no clear call, values can overlap the other calls; inactive means above that.

A short description of the assay: Dd2 malaria parasite growth inhibition – SYBR Green fluorescence, single dose replicates, primary screen (AID 1159554). The conditions noted are these: P. falciparum Dd2 growth, 72 h, at 10 µM, active compounds read low.
As to `CO[C@H]1CN(C)C(=O)c2cc(NC(=O)Nc3cccc(F)c3)ccc2OC[C@H](C)N(C(C)=O)C[C@H]1C`, the activity change is -27.3%.
On to `CC=Cc1ccc2n(c1=O)C[C@@H]1[C@@H](CO)[C@H](C(=O)NCC)[C@H]2N1CCC(F)(F)F` (mixture of isomers), for which the activity change is 0.676%.
As for `COCC(=O)Nc1ccc2c(c1)OC[C@H](C)N(Cc1ccccc1)C[C@H](C)[C@@H](OC)CN(C)C2=O`, the figure is -12.2%.
As for `CCC(=O)Nc1ccc2c(c1)C(=O)N(C)C[C@H](OC)[C@H](C)CN(C(=O)c1ccccn1)[C@@H](C)CO2`, the figure is 15.8%; as for `CC(=O)N(C)C[C@@H]1Oc2cc(-c3cncnc3)ccc2S(=O)(=O)N([C@@H](C)CO)C[C@H]1C`, 21.6%; as for `Cc1ccccc1S(=O)(=O)N1CC(=O)N2[C@H](CO)[C@H](c3ccc(C#CC4CC4)cc3)[C@@H]2C1`, -84.8% (active).
In the case of `CO[C@H]1CN(C)C(=O)c2cc(NC(=O)Nc3ccc4c(c3)OCO4)ccc2OC[C@@H](C)NC[C@@H]1C`, the activity change was -43.8%.
In the case of `COc1ccc2c3c(n(C)c2c1)[C@@H](CO)N(Cc1ccncc1)CC31CN(C(=O)Nc2cccc(F)c2)C1` it was -46.3%; in that of `C/C=C/c1ccccc1[C@@H]1[C@@H](CO)N(S(=O)(=O)c2cccc(F)c2)[C@H]1C#N`, -88% (active).
Consider `CCCNC(=O)C[C@@H]1CC[C@H]2[C@@H](COc3ccc(NC(=O)C4CCCC4)cc3C(=O)N2C)O1`, for which the activity change was 5.93%.
As to `COc1ccc(S(=O)(=O)N(C)C[C@H]2OCCCC[C@H](C)Oc3ccc(NC(=O)CCC(F)(F)F)cc3C(=O)N([C@@H](C)CO)C[C@@H]2C)cc1`, the activity change is -55.8%.
In the case of `COc1ccc(NC(=O)Nc2ccc3c(c2)C(=O)N([C@@H](C)CO)C[C@H](C)[C@H](CN(C)CC2CCCCC2)O3)cc1` it was 13.9%; in that of `CCCNC(=O)NC[C@H]1[C@H](c2ccc(C3=CCCCC3)cc2)[C@H](CO)N1C(C)=O`, -9.89%.
As for `Cc1ccc(S(=O)(=O)Nc2ccc3c(c2)C(=O)N([C@H](C)CO)C[C@H](C)[C@@H](CN(C)S(=O)(=O)c2cn(C)cn2)OCCCC[C@H](C)O3)cc1`, the figure is -12.5%; as for `COc1ccc2c3c(n(C)c2c1)[C@H](CO)N(C(=O)Nc1c(C)noc1C)CC31CN(CC2CC2)C1`, -7.59%; as for `CCCC#Cc1ccc2c(c1)O[C@@H](CN(C)C(=O)c1ccccc1F)[C@H](C)CN([C@H](C)CO)S2(=O)=O`, -85.1% (active).
Turning to `O=C(C[C@H]1CC[C@H]2[C@@H](COC[C@@H](O)CN2CC2CCOCC2)O1)NCc1ccc(Cl)cc1`, the activity change was -4.66%.
Turning to `COc1ccc2c3c(n(C)c2c1)[C@H](CO)N(Cc1cccnc1)CC31CCN(Cc2cccnc2)CC1`, the activity change is -77.6%.
In the case of `CCC(=O)N1CC2(C1)CN(Cc1ccccc1Cl)[C@@H](CO)c1[nH]c3cc(OC)ccc3c12` it was -91.3% (active); in that of `CCCN(C)C[C@@H]1OCCCC[C@H](C)Oc2ccc(NS(=O)(=O)c3ccc(C)cc3)cc2C(=O)N([C@H](C)CO)C[C@@H]1C`, -87.8% (active).
Turning to `COc1ccc(-c2ccccc2[C@H]2[C@@H](CO)N(C(=O)C3CCC3)[C@H]2C#N)cc1`, the activity change is 17.9%.
For `C[C@@H]1CCCCO[C@H](CN(C)C(=O)CCC(F)(F)F)[C@H](C)CN([C@@H](C)CO)C(=O)c2cc(NC(=O)CCCCCC(=O)Nc3ccccc3N)ccc2O1`, the activity change is -41%.
In the case of `C[C@@H]1CN([C@@H](C)CO)C(=O)c2cccc(NS(=O)(=O)c3cccs3)c2O[C@@H]1CN(C)CC1CC1` it was 18.4%; in that of `C[C@H]1CCCCO[C@@H](CN(C)C(=O)Nc2cccc3ccccc23)[C@@H](C)CN([C@@H](C)CO)C(=O)c2cc(NS(=O)(=O)c3ccc(Cl)cc3)ccc2O1`, -44.1%; in that of `O=C(C1CCCC1)N1[C@H](CO)[C@@H](c2ccccc2)C12CN(CCC(F)(F)F)C2`, -46.4%.
As for `CC(C)NC(=O)N[C@H]1CC[C@H](CC(=O)N2CCCCC2)O[C@@H]1CO`, the activity change was 36.7%.
As to `CCCNC(=O)N(C)C[C@H]1Oc2cc(-c3ccncc3)ccc2S(=O)(=O)N([C@H](C)CO)C[C@H]1C`, the activity change was 70.9%.
As for `COc1ccc2c3c([nH]c2c1)[C@H](CO)N(C(=O)Nc1ccc(F)cc1)CC31CCN(C(=O)Nc2c(C)noc2C)CC1`, the figure is -35.3%; as for `C[C@@H]1CN([C@H](C)CO)C(=O)Cc2cc(NC(=O)Nc3ccc4c(c3)OCO4)ccc2O[C@@H]1CN(C)Cc1ccc(C(=O)Nc2ccccc2N)cc1`, -76.5%.
As for `C[C@H](CO)N1C[C@H](C)[C@H](CN(C)C(=O)C2CCCCC2)Oc2ncc(C#Cc3cccc(F)c3)cc2C1=O`, the figure is -86.4% (active); as for `Cc1ccccc1S(=O)(=O)N(C)C[C@@H]1OCc2ccccc2-c2c(n(C)c3ccccc23)C(=O)N([C@H](C)CO)C[C@H]1C`, -67.7%; as for `CCC(=O)N1CCC2(CC1)CN(Cc1cccc(OC)c1)[C@@H](CO)c1[nH]c3cc(OC)ccc3c12`, -89.5% (active).
As for `CNC(=O)C[C@@H]1CC[C@@H]2[C@H](COC[C@@H](O)CN2S(=O)(=O)c2ccccc2Cl)O1`, the figure is 24.5%.
Take `COc1ccc2c3c([nH]c2c1)[C@H](CO)N(Cc1ccccc1)CC31CCN(C(=O)c2ccccn2)CC1`: the activity change was -83.5% (active).
As for `C[C@@H]1CN([C@H](C)CO)C(=O)Cc2cc(NC(=O)Nc3ccc4c(c3)OCO4)ccc2O[C@H]1CN(C)Cc1ccc(C(=O)O)cc1`, the figure is 21.4%; as for `C[C@H](CO)N1C[C@H](C)[C@@H](CN(C)C(=O)Cc2cccnc2)Oc2ncc(-c3ccncc3)cc2C1=O`, 14.1%; as for `CC(C)(C)[S@@](=O)N1Cc2cc(C(=O)O)nc(-c3cccc(-c4cccc(F)c4)c3)c2[C@H]1CCO`, 41.4%.
As for `CCCNC(=O)C[C@@H]1CC[C@H]2[C@@H](COC[C@@H](O)CN2Cc2ccccc2F)O1`, the figure is 7.46%; as for `C[C@@H]1CCCCO[C@H](CN(C)C(=O)Nc2ccc(C(F)(F)F)cc2)[C@H](C)CN([C@H](C)CO)C(=O)c2cc(NC(=O)Nc3ccc(C(F)(F)F)cc3)ccc2O1`, -80.3% (active).
In the case of `CCc1sc(N2[C@@H](C#N)[C@@H](c3ccccc3-c3ccccc3)[C@@H]2CO)nc1C` it was -83.4% (active); in that of `CO[C@H]1CN(C)C(=O)c2cc(NS(=O)(=O)c3ccccc3)ccc2OC[C@@H](C)N(Cc2nccs2)C[C@@H]1C`, -8.31%.
For `CN(C)CC(=O)Nc1ccc2c(c1)[C@@H]1C[C@H](CC(=O)NCc3ccc(-c4ccccc4)cc3)O[C@@H](CO)[C@@H]1O2`, the activity change was -1.93%.
In the case of `CC(C)(C)[S@](=O)N1Cc2cc(C(=O)N[C@@H]3CCN(Cc4ccccc4)C3)nc(-c3cccc(-c4ccncc4)c3)c2[C@@H]1CCO` it was -81.2% (active); in that of `C[C@H](O)C#Cc1cnc2c(c1)C(=O)N([C@H](C)CO)C[C@H](C)[C@H](CN(C)C(=O)c1ccc(F)cc1)O2`, 8.85%; in that of `Cc1cc(C(=O)Nc2cccc3c2O[C@@H](CN(C)Cc2ccc(C(=O)O)cc2)[C@H](C)CN([C@@H](C)CO)C3=O)n(C)n1`, 6.12%.
For `COc1ccc(-c2cnc3c(c2)C(=O)N([C@@H](C)CO)C[C@H](C)[C@@H](CN(C)C(=O)C2CC2)O3)cc1`, the activity change is 13.9%.
Consider `COc1ccc(NC(=O)N(C)C[C@H]2Oc3c(NC(=O)NC(C)C)cccc3C(=O)N([C@@H](C)CO)C[C@H]2C)cc1`, for which the activity change was -84.2% (active).
As for `C[C@@H]1CN([C@H](C)CO)S(=O)(=O)c2ccc(-c3ccccc3)cc2O[C@@H]1CN(C)CC1CC1`, the figure is -40.4%.
As for `Cc1noc(C)c1S(=O)(=O)Nc1ccc2c(c1)C(=O)N([C@@H](C)CO)C[C@@H](C)[C@@H](CN(C)S(=O)(=O)c1ccccc1)OCCCC[C@H](C)O2`, the figure is -22.9%; as for `C[C@@H]1CN([C@@H](C)CO)C(=O)c2cc(/C=C/c3ccccc3)cnc2O[C@H]1CN(C)C(=O)C1CCC1`, -56.3%.
Regarding `O=C(Cc1ccncc1)N1C[C@@H]2N[C@H](C1)C2c1ccc(-c2ccc(F)cc2)cc1` (some centres undefined), the activity change was -75.3%.
As for `CC(=O)N(C)C[C@H]1Oc2cc(C#Cc3ccccc3F)ccc2S(=O)(=O)N([C@H](C)CO)C[C@@H]1C`, the activity change was -24.1%.
In the case of `C[C@@H]1CN([C@@H](C)CO)C(=O)c2cccc(NC(=O)c3cnccn3)c2O[C@H]1CN(C)Cc1ccc(C(=O)O)cc1` it was -5.79%; in that of `COc1ccccc1NC(=O)N1CC(=O)N2[C@@H](CO)[C@H](c3ccc(C#CC4CC4)cc3)[C@@H]2C1`, -3.54%; in that of `C[C@H]1CCCCO[C@@H](CN(C)C(=O)C2CCCCC2)[C@@H](C)CN([C@@H](C)CO)C(=O)c2cc(NS(=O)(=O)c3cccs3)ccc2O1`, -83.8% (active).
In the case of `CCC(=O)N1CCC2(CC1)CN(Cc1cc(F)ccc1F)[C@@H](CO)c1c2c2ccc(OC)cc2n1C` it was -73%; in that of `Cc1ccc(-c2ccc3c(c2)O[C@@H](CN(C)C(=O)NC(C)C)[C@@H](C)CN([C@H](C)CO)S3(=O)=O)cc1`, -34.3%.
As to `COc1ccc2c3c([nH]c2c1)[C@H](CO)N(Cc1ccccc1OC)CC31CCN(S(=O)(=O)c2ccccc2)CC1`, the activity change was -79.1%.
As for `Cc1ccc(S(=O)(=O)Nc2ccc3c(c2)C(=O)N([C@@H](C)CO)C[C@@H](C)[C@H](CN(C)Cc2ccc(Cl)c(Cl)c2)OCCCC[C@@H](C)O3)cc1`, the figure is -43.2%; as for `Cc1cc(C(=O)Nc2cccc3c2O[C@@H](CN(C)Cc2ccncc2)[C@@H](C)CN([C@@H](C)CO)C3=O)n(C)n1`, 6.17%; as for `CCC(=O)N1CC2(CN(Cc3ccc(Cl)cc3)C2)c2c([nH]c3cc(OC)ccc23)[C@@H]1CO`, -23%.
In the case of `C[C@@H]1CCCCO[C@@H](CN(C)S(=O)(=O)c2cn(C)cn2)[C@H](C)CN([C@H](C)CO)C(=O)c2cc(NS(=O)(=O)c3ccc(Cl)cc3)ccc2O1`, the activity change was -31.8%.
In the case of `C[C@@H]1CCCCO[C@@H](CN(C)Cc2ccc(Cl)c(Cl)c2)[C@H](C)CN([C@H](C)CO)C(=O)c2cc(NC(=O)Nc3ccc(F)cc3)ccc2O1` it was -83% (active); in that of `C[C@@H]1CN([C@@H](C)CO)S(=O)(=O)c2ccc(C#Cc3ccncc3)cc2O[C@@H]1CN(C)S(=O)(=O)c1ccccc1`, -55.9%.
On to `O=C1CN(Cc2ccccc2)C[C@H]2[C@H](c3ccc(-c4ccccc4)cc3)[C@@H](CO)N12`, for which the activity change was -11%.
For the compound `CN1C(=O)c2cc(NC(=O)C3CCCC3)ccc2OC[C@H]2O[C@@H](CC(=O)NCCc3ccncc3)CC[C@H]21`, the activity change was 22.6%.

The values are drawn from PubChem BioAssay AID1159554 (Broad Institute, 2015).
